# Results as given in the supplement of paper PMC10646978.
# ± gives the standard deviation.
# What was measured:
# Conditions in all cases: modulator concentration 10 µM
# [1] = test system: RAW-Dual (murine macrophage reporter line); experiment: NF-kB reporter (SEAP) activity fold change vs agonist alone; higher = enhanced NF-kB activity
# Method in brief: (§1)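 In 384-well plates holding 50 000 RAW-Dual murine macrophage reporter cells per well, compound at 10 μM final was pre-incubated for 1 hour at 37 °C, after which a PRR agonist was added overnight. Supernatant SEAP read with QUANTI-Blue at 620 nm absorbance reported NF-κB, and Lucia luciferase read with QUANTI-Luc luminescence reported IRF. Fold change values come from dividing each reporter signal by the mean of agonist-only control wells on the same plate, averaged over replicate plates with propagated errors.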
# [2] = test system: RAW-Dual (murine macrophage reporter line); experiment: IRF reporter (Lucia luciferase) activity fold change vs agonist alone; higher = enhanced IRF activity
# Method in brief: as §1
# [3] = test system: RAW-Dual (murine macrophage reporter line); experiment: viability score (confluency relative to resting cells, overnight) (fraction); higher = more viable, active = viable (0.7 or more)
# Method in brief: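 Compound was added at a final 10 μM to RAW-Dual macrophages in 384-well plates and left overnight. Confluency was imaged with IncuCyte, and two masks were generated in IncuCyte software over all imaged wells. Each viability score is confluency relative to resting cells, and a compound met the cutoff only when both masks were above 70% of resting cells.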
# [4] = agonist: CpG ODN 1826 0.5 ug/mL
compound,measurement,setting,value
CN(C)CCCOc1nn(Cc2ccccc2)c2ccccc12.Cl,NF-kB reporter,[1]; [4],0.704 ± 0.032
same,NF-kB reporter,[1]; agonist: LPS 0.1 ug/mL,0.913 ± 0.073
same,NF-kB reporter,[1]; agonist: MPLA […],0.803 ± 0.045
same,IRF reporter,[2]; agonist: 3'3'-cGAMP 10 ug/mL,0.892 ± 0.043
same,IRF reporter,[2]; agonist: LPS 0.1 ug/mL,1.14 ± 0.27
same,IRF reporter,[2]; agonist: MPLA […],1.22 ± 0.43
same,viability score,[3],1 (active)
CS(=O)(=O)C1CC2CCC(C1)N2C(=O)c1cccc(Oc2ccc(F)cc2)c1 (centres undefined),NF-kB reporter,[1]; [4],1.07 ± 0.09
same,NF-kB reporter,[1]; agonist: LPS 0.1 ug/mL,1.13 ± 0.097
same,NF-kB reporter,[1]; agonist: MPLA […],1.06 ± 0.15
same,IRF reporter,[2]; agonist: 3'3'-cGAMP 10 ug/mL,0.94 ± 0.048
same,IRF reporter,[2]; agonist: LPS 0.1 ug/mL,1.2 ± 0.085
same,IRF reporter,[2]; agonist: MPLA […],1.33 ± 0.17
same,viability score,[3],0.99 (active)
COc1cc(OC)c(C(=O)CCCN2CCCC2)c(OC)c1.Cl,NF-kB reporter,[1]; [4],0.98 ± 0.096
same,NF-kB reporter,[1]; agonist: LPS 0.1 ug/mL,1.01 ± 0.063
same,NF-kB reporter,[1]; agonist: MPLA […],1 ± 0.057
same,IRF reporter,[2]; agonist: 3'3'-cGAMP 10 ug/mL,0.937 ± 0.081
same,IRF reporter,[2]; agonist: LPS 0.1 ug/mL,0.941 ± 0.035
same,IRF reporter,[2]; agonist: MPLA […],0.899 ± 0.07
same,viability score,[3],1 (active)
CN1CCN(c2c(F)cc3c(=O)c(C(=O)O)cn4c3c2OCN4C)CC1,NF-kB reporter,[1]; [4],1.2 ± 0.34
same,NF-kB reporter,[1]; agonist: LPS 0.1 ug/mL,1.09 ± 0.093
same,NF-kB reporter,[1]; agonist: MPLA […],0.971 ± 0.099
same,IRF reporter,[2]; agonist: 3'3'-cGAMP 10 ug/mL,0.958 ± 0.039
same,IRF reporter,[2]; agonist: LPS 0.1 ug/mL,1.26 ± 0.15
same,IRF reporter,[2]; agonist: MPLA […],1.25 ± 0.12
same,viability score,[3],0.995 (active)
Cc1cc(C(O)CNC(=O)c2ccc(C(F)(F)F)nc2)c(C)o1 (centres undefined),NF-kB reporter,[1]; [4],1.25 ± 0.083
same,NF-kB reporter,[1]; agonist: LPS 0.1 ug/mL,1.05 ± 0.085
same,NF-kB reporter,[1]; agonist: MPLA […],1.01 ± 0.029
same,IRF reporter,[2]; agonist: 3'3'-cGAMP 10 ug/mL,0.965 ± 0.049
same,IRF reporter,[2]; agonist: LPS 0.1 ug/mL,1.04 ± 0.053
same,IRF reporter,[2]; agonist: MPLA […],1.16 ± 0.11
same,viability score,[3],1 (active)
COc1ccc(N(CC(=O)Nc2ccc3ccccc3c2)S(C)(=O)=O)cc1OC,NF-kB reporter,[1]; [4],0.921 ± 0.074
same,NF-kB reporter,[1]; agonist: LPS 0.1 ug/mL,1.06 ± 0.06
same,NF-kB reporter,[1]; agonist: MPLA […],0.883 ± 0.054
same,IRF reporter,[2]; agonist: 3'3'-cGAMP 10 ug/mL,0.907 ± 0.025
same,IRF reporter,[2]; agonist: LPS 0.1 ug/mL,1.43 ± 0.18
same,IRF reporter,[2]; agonist: MPLA […],1.06 ± 0.14
same,viability score,[3],1.01 (active)
CN[C@H]1CC[C@@H](c2ccc(Cl)c(Cl)c2)c2ccccc21.Cl,NF-kB reporter,[1]; [4],0.407 ± 0.039
same,NF-kB reporter,[1]; agonist: LPS 0.1 ug/mL,0.757 ± 0.049
same,NF-kB reporter,[1]; agonist: MPLA […],1.49 ± 0.14
same,IRF reporter,[2]; agonist: 3'3'-cGAMP 10 ug/mL,1.18 ± 0.1
same,IRF reporter,[2]; agonist: LPS 0.1 ug/mL,1.27 ± 0.084
same,IRF reporter,[2]; agonist: MPLA […],1.97 ± 0.23
same,viability score,[3],0.258 (inactive)
COc1ccc(-c2oc3ccc(OC)cc3c2C(=O)Nc2ccccc2C)cc1,NF-kB reporter,[1]; [4],0.917 ± 0.047
same,NF-kB reporter,[1]; agonist: LPS 0.1 ug/mL,1.17 ± 0.092
same,NF-kB reporter,[1]; agonist: MPLA […],0.959 ± 0.073
same,IRF reporter,[2]; agonist: 3'3'-cGAMP 10 ug/mL,1 ± 0.055
same,IRF reporter,[2]; agonist: LPS 0.1 ug/mL,1.1 ± 0.073
same,IRF reporter,[2]; agonist: MPLA […],1.12 ± 0.11
same,viability score,[3],1 (active)
COc1ccc(C2CC(=O)C(=Cc3c[nH]c4ccccc34)C(=O)C2)cc1 (centres undefined),NF-kB reporter,[1]; [4],0.91 ± 0.055
same,NF-kB reporter,[1]; agonist: LPS 0.1 ug/mL,1.04 ± 0.11
same,NF-kB reporter,[1]; agonist: MPLA […],0.905 ± 0.08
same,IRF reporter,[2]; agonist: 3'3'-cGAMP 10 ug/mL,0.76 ± 0.04
same,IRF reporter,[2]; agonist: LPS 0.1 ug/mL,1.25 ± 0.11
same,IRF reporter,[2]; agonist: MPLA […],1.1 ± 0.13
same,viability score,[3],0.991 (active)
N#Cc1cc(-c2n[nH]c(-c3ccncc3)n2)ccn1,NF-kB reporter,[1]; [4],0.998 ± 0.19
same,NF-kB reporter,[1]; agonist: LPS 0.1 ug/mL,1.06 ± 0.32
same,NF-kB reporter,[1]; agonist: MPLA […],0.958 ± 0.077
same,IRF reporter,[2]; agonist: 3'3'-cGAMP 10 ug/mL,0.891 ± 0.035
same,IRF reporter,[2]; agonist: LPS 0.1 ug/mL,1.13 ± 0.25
same,IRF reporter,[2]; agonist: MPLA […],1.12 ± 0.28
same,viability score,[3],1 (active)
Cc1ccc(-c2ncc(Cl)cc2-c2ccc(S(C)(=O)=O)cc2)cn1,NF-kB reporter,[1]; [4],1.03 ± 0.17
same,NF-kB reporter,[1]; agonist: LPS 0.1 ug/mL,1.15 ± 0.33
same,NF-kB reporter,[1]; agonist: MPLA […],0.973 ± 0.054
same,IRF reporter,[2]; agonist: 3'3'-cGAMP 10 ug/mL,1.05 ± 0.038
same,IRF reporter,[2]; agonist: LPS 0.1 ug/mL,1.29 ± 0.4
same,IRF reporter,[2]; agonist: MPLA […],1.37 ± 0.1
same,viability score,[3],1 (active)
Nc1nc(N)c2nc(-c3ccccc3)c(N)nc2n1,NF-kB reporter,[1]; [4],0.861 ± 0.15
same,NF-kB reporter,[1]; agonist: LPS 0.1 ug/mL,1.03 ± 0.17
same,NF-kB reporter,[1]; agonist: MPLA […],0.891 ± 0.056
same,IRF reporter,[2]; agonist: 3'3'-cGAMP 10 ug/mL,0.56 ± 0.017
same,IRF reporter,[2]; agonist: LPS 0.1 ug/mL,1.17 ± 0.27
same,IRF reporter,[2]; agonist: MPLA […],1.18 ± 0.18
same,viability score,[3],0.92 (active)
